Source: PubChem
hgDAF12 agonist = activates the H. glycines DAF-12 receptor ligand-binding domain; hit rate 1.8% among 370,000; HEK293 GAL4-hgDAF12 UAS-luciferase reporter, agonist luminescence; normalized to butyrate control; activation, % at 6.8 µM;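 active means activation above a cutoff set at the mean of all screened compounds plus 3 SD, cut at about 10% in these data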
APP 5'UTR act = activates APP 5'UTR luciferase reporter; AID 1276; activation, % at 2 µM; hit rate 1% among 190,000; SH-SY5Y APP 5'UTR luciferase reporter, luminescence; zero percent = DMSO vehicle wells;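 active means activation above a set limit, based on mean plus 3 SD of controls, cut at about 140% in these data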
hcDAF12 agonist = activators of H. contortus DAF-12 nuclear receptor. HEK293 hcDAF-12 lit1-tk-luc reporter, luminescence; 0% DMSO, 100% Δ7-dafachronic acid. activation, % at 6.8 µM. hit rate 1.4% among 370,000. AID 652067;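 active means activation above the mean of all tested compounds plus 3 SD, cut at about 5.5% in these data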
ssDAF-12 act = activators of S. stercoralis DAF-12 nuclear receptor; HEK293 ssDAF-12/GRIP1 lit1-tk-luc reporter, luminescence; % of 3 µM dafachronic acid response; activation, % at 6.8 µM; hit rate 1% among 370,000;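 active means activation above the mean over all tested compounds plus 3 SD, cut at about 0.9% in these data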
NF-kB expr up = NF-kB expression increase, human neuronal cells. NF-kB reporter expression; stronger effect = higher value. fold change at 12.5 µM. hit rate 1.6% among 190,000. AID 1239; in the data active means fold change above about 3.3
hgDAF12 ag = confirmation of H. glycines DAF-12 agonists | shares compounds with hgDAF12 agonist | HEK293 GAL4-hgDAF12 luciferase reporter, agonist mode; percent of butyrate response | activation, % at 6.8 µM | hit rate 80% among 3,300 | AID 743050;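 active means mean activation over triplicate wells above the hit cutoff derived from the earlier primary screen, cut at about 11% in these data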
LXR ag 2 = LXR-beta agonism as DAF-12 counter-screen | shares compounds with hgDAF12 agonist | HEK293 Gal4-LXR luciferase reporter, 24 h | activation, % at 6.8 µM | 3,300 tested, under 10 active | AID 743051;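 active means mean activation of the triplicate above a set limit carried over from the primary screen, none filed active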
Target sequence (P55055 whole entry, looked up, the tested form may be a part): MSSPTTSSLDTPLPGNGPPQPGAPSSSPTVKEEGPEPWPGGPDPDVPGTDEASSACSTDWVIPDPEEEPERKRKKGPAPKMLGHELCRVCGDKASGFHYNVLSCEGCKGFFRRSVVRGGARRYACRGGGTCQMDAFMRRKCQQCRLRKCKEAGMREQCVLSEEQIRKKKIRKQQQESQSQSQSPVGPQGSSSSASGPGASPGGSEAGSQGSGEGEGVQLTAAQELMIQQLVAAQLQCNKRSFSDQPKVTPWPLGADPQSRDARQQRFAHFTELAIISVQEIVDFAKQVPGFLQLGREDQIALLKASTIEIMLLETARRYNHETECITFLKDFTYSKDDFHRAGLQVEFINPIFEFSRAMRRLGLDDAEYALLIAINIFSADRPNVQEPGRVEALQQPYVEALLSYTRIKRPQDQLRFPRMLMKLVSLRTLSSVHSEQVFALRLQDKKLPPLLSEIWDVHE
A number is an active result. Hits are enriched below; roughly 3.4% of the tested compounds scored in any of these assays.

What do the screens show for `CC(C)(C)C1CCC(=NNc2nc3ccccc3[nH]2)CC1` (configuration not stated)?
hgDAF12 agonist: inactive; APP 5'UTR act: inactive; hcDAF12 agonist: inactive; ssDAF-12 act: inactive; NF-kB expr up: inactive

What do the screens show for `COc1ccc(/C=C/c2nc3ccccc3n2Cc2ccccc2OC)cc1`?
hgDAF12 agonist: 16.2; APP 5'UTR act: 178.8; hcDAF12 agonist: inactive; ssDAF-12 act: inactive; NF-kB expr up: 5.62; hgDAF12 ag: 11.9; LXR ag 2: inactive

What do the screens show for `Cc1ccc(NC(=O)Nc2ccc(F)cc2)cc1Cl`?
hgDAF12 agonist: 15; APP 5'UTR act: inactive; hcDAF12 agonist: inactive; ssDAF-12 act: inactive; NF-kB expr up: inactive; hgDAF12 ag: 11; LXR ag 2: inactive

What do the screens show for `CCOC(=O)c1ccc(N/C=C\C(=O)c2cccc(OC)c2)cc1`?
hgDAF12 agonist: inactive; APP 5'UTR act: inactive; hcDAF12 agonist: inactive; ssDAF-12 act: inactive; NF-kB expr up: inactive

How did O=C(c1cc[n+]([O-])cc1)N1CCc2c([nH]c3ccccc23)C1c1ccccc1Cl (configuration not stated) do in these assays?
hgDAF12 agonist: inactive; APP 5'UTR act: inactive; hcDAF12 agonist: inactive; ssDAF-12 act: inactive; NF-kB expr up: inactive

What do the screens show for `O=C(Nc1ccc(F)cc1)Nc1c(-c2ccc(C(F)(F)F)cc2)nc2ncccn12`?
hgDAF12 agonist: inactive; hcDAF12 agonist: inactive; ssDAF-12 act: inactive

Results for Cc1csc(NC(=O)c2ccc(Cl)cc2[N+](=O)[O-])n1 ?
hgDAF12 agonist: 14; APP 5'UTR act: inactive; hcDAF12 agonist: inactive; ssDAF-12 act: inactive; NF-kB expr up: inactive; hgDAF12 ag: 11; LXR ag 2: inactive

What do the screens show for `O=C(CSc1nnc(-c2ccccn2)n1-c1ccccc1)c1ccc(F)cc1`?
hgDAF12 agonist: inactive; hcDAF12 agonist: inactive; ssDAF-12 act: inactive

What do the screens show for `C/C(=N\NC(=O)c1ccn[nH]1)c1cn(C)nc1C`?
hgDAF12 agonist: 15; APP 5'UTR act: inactive; hcDAF12 agonist: inactive; ssDAF-12 act: 1.3; NF-kB expr up: inactive; hgDAF12 ag: inactive; LXR ag 2: inactive

What do the screens show for `O=[N+]([O-])c1ccc(NN=Cc2ccc3c(c2)OCO3)nc1`?
hgDAF12 agonist: 15; hcDAF12 agonist: inactive; ssDAF-12 act: inactive; hgDAF12 ag: 17; LXR ag 2: inactive

What do the screens show for `O=C(COc1ccc(F)c(Cl)c1)N[C@H]1CCCN(CC2CC2)C1`?
hgDAF12 agonist: inactive; hcDAF12 agonist: inactive; ssDAF-12 act: inactive

Results for Cc1ccc(C(=O)NCCCc2ccccc2)c(C)c1 ?
hgDAF12 agonist: 15; APP 5'UTR act: 160; hcDAF12 agonist: inactive; ssDAF-12 act: inactive; NF-kB expr up: inactive; hgDAF12 ag: 16; LXR ag 2: inactive

Results for Cc1ccc(C(=O)c2coc3ccc(O)c(Cl)c23)cc1 ?
hgDAF12 agonist: 16.8; APP 5'UTR act: inactive; hcDAF12 agonist: inactive; ssDAF-12 act: inactive; NF-kB expr up: inactive; hgDAF12 ag: 13.2; LXR ag 2: inactive

Results for O=C(NC(=S)Nc1ncc(Br)cc1Br)c1cncc(Br)c1 ?
hgDAF12 agonist: inactive; APP 5'UTR act: inactive; hcDAF12 agonist: inactive; ssDAF-12 act: inactive; NF-kB expr up: inactive

Results for Cc1ccc(Cc2c(-c3ccc(Br)cc3)nc3ccc(Br)cn23)cc1 ?
hgDAF12 agonist: 17; hcDAF12 agonist: inactive; ssDAF-12 act: inactive; hgDAF12 ag: inactive; LXR ag 2: inactive

Results for O=C(Nc1ccc(C(O)(C(F)(F)F)C(F)(F)F)cc1)c1ccc(Cl)c([N+](=O)[O-])c1 ?
hgDAF12 agonist: inactive; APP 5'UTR act: inactive; hcDAF12 agonist: inactive; ssDAF-12 act: inactive; NF-kB expr up: inactive

What do the screens show for `CC(C)(C)c1ccc(-c2nnc(N)s2)cc1`?
hgDAF12 agonist: 17; APP 5'UTR act: 146; hcDAF12 agonist: inactive; ssDAF-12 act: inactive; NF-kB expr up: 4.9; hgDAF12 ag: 12; LXR ag 2: inactive

Results for CCN(CC)c1ccc(C=N/C(C#N)=C(\N)C#N)cc1 ?
hgDAF12 agonist: 15; APP 5'UTR act: inactive; hcDAF12 agonist: inactive; ssDAF-12 act: inactive; NF-kB expr up: inactive; hgDAF12 ag: inactive; LXR ag 2: inactive

Results for Nc1cc2sc(-c3ccc(C(=O)O)cc3)nc2cc1Cl ?
hgDAF12 agonist: inactive; APP 5'UTR act: inactive; hcDAF12 agonist: inactive; ssDAF-12 act: inactive; NF-kB expr up: inactive

How did C=CCN1C(=O)[C@@H](CC(=O)N2CCN(C(=O)OCC)CC2)[C@]2(C(=O)OC)CCCCC=C12 do in these assays?
hgDAF12 agonist: inactive; hcDAF12 agonist: inactive; ssDAF-12 act: inactive

How did O=C(NCc1cccs1)c1cc(-c2ccc(O)cc2)on1 do in these assays?
hgDAF12 agonist: 15; hcDAF12 agonist: inactive; ssDAF-12 act: inactive; hgDAF12 ag: 18; LXR ag 2: inactive

Results for CCn1c2ccccc2c2cc(/C=N/NC(=O)c3ccccc3C)ccc21 ?
hgDAF12 agonist: inactive; APP 5'UTR act: inactive; hcDAF12 agonist: inactive; ssDAF-12 act: inactive; NF-kB expr up: inactive

Results for OC[C@H]1O[C@@H](c2nc(-c3nc(-c4ccc(F)cc4)no3)cs2)[C@H](O)[C@@H]1O ?
hgDAF12 agonist: 13; hcDAF12 agonist: inactive; ssDAF-12 act: inactive; hgDAF12 ag: 16; LXR ag 2: inactive

What do the screens show for `Cc1ccc(-c2ccnc3c(Cl)c(C)nn23)cc1`?
hgDAF12 agonist: inactive; hcDAF12 agonist: inactive; ssDAF-12 act: inactive

Results for CC(=O)NC(=S)Nc1ccc(NC(=S)NC(=O)c2cccs2)cc1 ?
hgDAF12 agonist: inactive; hcDAF12 agonist: inactive; ssDAF-12 act: inactive

How did Cc1csc(NC(=O)c2ccc(COc3ccc(Cl)c(Cl)c3)o2)n1 do in these assays?
hgDAF12 agonist: inactive; hcDAF12 agonist: inactive; ssDAF-12 act: inactive

Results for COc1ccc(Nc2nc(N)nc(CSc3nccn3C)n2)cc1 ?
hgDAF12 agonist: 21; APP 5'UTR act: inactive; hcDAF12 agonist: inactive; ssDAF-12 act: inactive; NF-kB expr up: inactive; hgDAF12 ag: 13; LXR ag 2: inactive

What do the screens show for `CC(=O)Nc1cccc(-c2nc3ccccc3o2)c1`?
hgDAF12 agonist: inactive; hcDAF12 agonist: inactive; ssDAF-12 act: inactive

Results for O=S(=O)(c1cccs1)N1CCC(c2cn3ccccc3n2)CC1 ?
hgDAF12 agonist: inactive; hcDAF12 agonist: inactive; ssDAF-12 act: inactive

How did O=C1C(=Cc2ccc(Cl)cc2)CCc2ccccc21 do in these assays?
hgDAF12 agonist: 15; hcDAF12 agonist: inactive; ssDAF-12 act: inactive; hgDAF12 ag: inactive; LXR ag 2: inactive

Results for COc1ccc(CNC(=O)c2cc(-c3ccc(OC)c(OC)c3)on2)cc1 ?
hgDAF12 agonist: inactive; APP 5'UTR act: inactive; hcDAF12 agonist: inactive; ssDAF-12 act: inactive; NF-kB expr up: inactive

How did O=C(Nc1ccc(Cl)cc1)c1ccc2nsnc2c1 do in these assays?
hgDAF12 agonist: 18.4; APP 5'UTR act: inactive; hcDAF12 agonist: inactive; ssDAF-12 act: inactive; NF-kB expr up: 3.33; hgDAF12 ag: 15.3; LXR ag 2: inactive
